HDAC3 inhib: inhibitors of human histone deacetylase 3; recombinant HDAC3, fluorogenic peptide/trypsin coupled, fluorescence; inhibition, % at 8.3 µM; actives 0.15% (n = 320,000); in the data active = inhibition above about 26%, passing the limit was not always enough; inconclusive = no clear call, values can overlap the other calls
PHOSPHO1 inh: blocks human PHOSPHO1 phosphatase activity; Q8TCT1; recombinant PHOSPHO1, absorbance phosphatase assay; inhibition, % at 13.3 µM; actives 1.1% (n = 290,000); AID 1565; in the data active = inhibition above about 60%
Target sequence (Q8TCT1 whole entry, looked up): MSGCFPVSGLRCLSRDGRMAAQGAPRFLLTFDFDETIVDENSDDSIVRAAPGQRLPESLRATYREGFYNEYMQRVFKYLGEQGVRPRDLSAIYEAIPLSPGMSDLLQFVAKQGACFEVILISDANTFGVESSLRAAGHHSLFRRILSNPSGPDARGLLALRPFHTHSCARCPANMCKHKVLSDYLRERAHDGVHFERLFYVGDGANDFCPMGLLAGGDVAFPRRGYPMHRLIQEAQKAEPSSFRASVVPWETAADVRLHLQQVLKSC
ANO1 activ: mouse TMEM16A channel activation, primary screen. Q8BHY3. HEK293 TMEM16A/YFP-H148Q/I152L, iodide quench fluorescence; hits give low values. B-score at 10 µM. actives 0.3% (n = 340,000). AID 623877;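 active = fluorescence-ratio B-score plate-corrected deviation score at least 3 library SD below zero, with starting fluorescence score within 5 deviations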;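 also: channel opened by trigger with iodide after compound preincubation; score built on the fluorescence ratio of max minus min over baseline; more negative score means more quench and so TMEM16A activation or potentiation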
CHT block: inhibits the human high affinity choline transporter; actives 0.86% (n = 310,000); CHT-expressing cells, membrane potential dye, choline response; hits give low values; AID 488975; B-score at 10 µM;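 active = B-score over 3 SD under the library average, and starting fluorescence ratio not unusually high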;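 also: choline stimulus applied at its EC90 after an EC20 pre-addition; B-score computed on integrated fluorescence ratio after choline addition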
CHT allo act: human CHT allosteric activation; CHT-expressing cells, membrane potential dye, choline EC20; hits give high values; LV-AA mutant CHT in HEK293 cells; actives 0.49% (n = 310,000); Q9GZV3; B-score at 10 µM; AID 488977;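 active = initial fluorescence not abnormally high and integrated response B-score, plate-corrected, over 3 SD above library mean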
ANO1 block: mouse TMEM16A channel inhibition, primary screen; normalized B-score (activity score, 25-100; higher = stronger inhibition) at 10 µM; HEK293 TMEM16A/YFP iodide influx fluorescence, ionomycin; Q8BHY3; actives 1.2% (n = 310,000); AID 588511;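 active = ratio plate-corrected score three or more library SD toward inhibition, starting fluorescence score within five deviations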;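 also: score derived from kinetic fluorescence span divided by baseline fluorescence per well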
CHT block conf: confirmation of human choline transporter CHT inhibitors; shares compounds with CHT block; CHT-expressing cells, choline membrane potential dye; LV-to-AA substituted CHT, HEK293 cells; CHT activity remaining % of control (hits give low values), % at 10 µM; actives 70% (n = 2,400);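 active = choline transporter activity left, mean of duplicates at 10 µM, below buffer-only control mean minus 3 SD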;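 also: depolarization triggered by choline at its EC90 following an EC20 pre-addition; 0% = hemicholinium-3 full block and 100% = buffer-only control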
HEK293 CHT ctr: counter-screen for CHT inhibitors: effect in parental HEK293 cells; membrane potential dye, choline response; active = decrease or increase beyond buffer ±3SD; shares compounds with CHT block; AID 493222; actives 4% (n = 2,400); membrane potential ratio readout (active if shifted either direction beyond buffer ±3SD; no single direction) at 10 µM;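 also: parental cells lack the transporter so any hit is non-specific; ratio is peak minus trough fluorescence over baseline after EC90 choline challenge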
* marks the source's active call; other numbers are inactive results; i = inactive; ? = inconclusive; . = no result shown. Rows were chosen to be rich in hits. Some 3.2% of all compounds tested hit in one or more screens of this group.

SMILES | HDAC3 inhib | PHOSPHO1 inh | ANO1 activ | CHT block | CHT allo act | ANO1 block | CHT block conf | HEK293 CHT ctr
CCOC(=O)N1CCN(S(=O)(=O)c2ccc3c(c2)CCN3C(=O)C2CCC2)CC1 | 1.2 | -1.4 | i | i | i | i | . | .
Cc1ccc(NC(=O)CN(C)C(=O)COC(=O)CNS(=O)(=O)c2ccc(Br)cc2Cl)cc1 | 0.5 | 52.6 | -8.12* | -6.27* | i | i | 66.5%* | i
Cn1c(CN2CCN(CCO)CC2)c(C#N)c2ccccc21 | 4.2 | -3.1 | i | -5.28* | i | i | 40.8%* | i
CC(Sc1ccc(S(=O)(=O)N2CCCC2)cn1)C(N)=O (centres undefined) | 3.5 | . | i | . | . | . | . | .
O=c1[nH]cc(N=Cc2cc(Cl)cc(Cl)c2O)c(=O)[nH]1 | -3.9 | 23.9 | i | -12.6* | i | i | 51.4%* | i
Cc1cccc(S(=O)(=O)C(C#N)c2nc3ccccc3nc2N2CCCC2)c1 (centres undefined) | -5.7 | -7.4 | i | i | i | i | . | .
CCCCCCCCCC(=O)Nc1cccnc1 | -7.3 | 40.8 | . | i | i | i | . | .
O=C(c1ccc([N+](=O)[O-])cc1)N1C=CC(C(F)(F)F)=NCC1 | 0.7 | 42.4 | i | i | i | i | . | .
O=C(Nc1ccccc1)Nc1nncs1 | 4.7 | -23.4 | i | i | i | i | . | .
CCC(OC(=O)c1nsc(Cl)c1Cl)C(=O)NCCOC (centres undefined) | 0.1 | -7.7 | i | i | i | i | . | .
O=[N+]([O-])c1ccc(S(=O)(=O)Nc2nc(-c3ccccc3)cs2)cc1 | 1.1 | . | i | -5.6* | i | 100* | 58.2%* | i
O=C(COc1ccccc1/C=C1\SC(=O)NC1=O)Nc1ccc(F)cc1 | 0.9 | -3.1 | i | -6.91* | i | i | i | i
O=C(NNc1nc(-c2ccccc2)cs1)c1ccccc1 | -0.7 | -70.2 | i | -7.79* | i | i | 61.8%* | i
Cc1ccc(Oc2nnc(-c3ccccc3)c3ccccc23)cc1 | -3.0 | 32.3 | i | i | i | i | . | .
COc1ccc(NC(=O)COc2cccc3c2CCN(Cc2cccnc2)C3=O)cc1 | 1.3 | 18.5 | i | i | i | i | . | .
CCN(CC)CCCNC(=O)c1ccccc1NC(=O)C1=CSCCO1 | -5.1 | 27.6 | i | -11.6* | i | i | 21.4%* | i
CC(=N)c1c(O)c2ccccc2oc1=O | 3.9 | 41.8 | i | i | i | i | . | .
Cc1cccc(OCCOC(=O)c2c(-c3ccccc3)noc2C)c1 | 4.7 | 32.5 | i | -5.42* | i | i | i | i
O=C1N/C(=N\S(=O)(=O)Cc2ccccc2)S/C1=C/c1cc([N+](=O)[O-])ccc1O | ? | 11.5 | i | i | i | i | . | .
CC(=O)C1CCC2C3CCC4CC(OC(=O)CCC(=O)O)CCC4(C)C3C(=O)CC12C (centres undefined) | . | . | i | . | . | . | . | .
COc1ccccc1OCC(=O)NCCS(=O)(=O)N1CCN(c2ccccc2)CC1 | 0.1 | . | i | -6.9* | i | i | 58.5%* | i
Cc1ccc(-c2nn(-c3ccccc3)cc2/C=N/n2c(-c3cccs3)n[nH]c2=S)cc1 | -9.9 | -25.3 | i | i | i | i | . | .
Cc1cc(C)cc(NC(=O)c2ccc(N3C(=O)C4CCCCC4C3=O)cc2)c1 (centres undefined) | 3.4 | 19.0 | i | -5.52* | i | i | 64.6%* | i
O=S1(=O)CCC(NC(=S)NCCNC(=S)NC2CCS(=O)(=O)C2)C1 (centres undefined) | -5.6 | 6.0 | i | i | i | i | . | .
COc1ccc(-c2csc(NC(=O)c3c(OC)cccc3OC)n2)cc1 | -0.9 | 40.1 | i | i | i | i | . | .
SMILES | HDAC3 inhib | PHOSPHO1 inh | ANO1 activ | CHT block | CHT allo act | ANO1 block | CHT block conf | HEK293 CHT ctr
O=C(OCc1nc2ccsc2c(=O)[nH]1)c1ccc(Cl)s1 | 5.0 | . | i | -11.4* | i | i | 5.9%* | i
CC(Oc1ccccc1Cl)C(=O)Nc1ccc(S(=O)(=O)Nc2nccs2)cc1 (centres undefined) | . | . | i | -7.68* | i | i | 65.5%* | i
CCN(CC)c1ccc(/C=N/NC(=O)c2ccco2)c(O)c1 | -3.7 | 20.3 | i | -5.19* | i | i | i | i
COc1ccc(C2c3ccc4ccccc4c3Oc3ncn(Cc4ccco4)c(=N)c32)cc1OC (centres undefined) | 4.8 | 6.6 | i | i | i | i | . | .
O=C(CCCN1C(=O)/C(=C/c2ccccc2)SC1=S)N1CCOCC1 | -12.4 | 50.8 | i | -5.64* | i | i | i | i
CCOC(=O)c1ccccc1N/C=C/C(=O)c1cccs1 | 2.3 | 13.7 | i | -8.51* | i | i | 41.5%* | i
Cc1cccc(-c2nc(CN3CCCC(C(=O)NC4CCCCCC4)C3)c(C)o2)c1 (centres undefined) | 4.2 | 24.2 | i | i | i | i | . | .
N#CCCn1nc2c(c1N)CCC2 | . | . | i | . | . | . | . | .
O=C(c1ccc2ccccc2c1)N1CCN(Cc2ccccc2)CC1 | -1.0 | -18.7 | i | i | i | i | . | .
C=C(C)COc1ccc(-c2[nH]ncc2-c2ccc(Br)cc2)c(O)c1 | 14.6 | 9.5 | i | -5.47* | i | i | i | i
CCOC(=O)c1sc2nc(CC(=O)OC)nc(N3CCN(c4ccccn4)CC3)c2c1C | 3.1 | 25.7 | i | i | i | i | . | .
CC1NC(C)(C)Cc2c1ccc1ccccc21 (centres undefined) | -1.3 | -5.7 | i | i | i | i | . | .
CC(C)COCC(CN(Cc1ccccc1)c1ccccc1)N1CCCC1 (centres undefined) | -0.1 | 39.7 | i | -5.19* | i | i | i | i
CC1=CC2=NC(=O)/C(=C\c3cc(C)n(-c4cccc(Cl)c4)c3C)C(=N)N2O1 | -4.8 | -5.2 | i | i | i | i | . | .
O=C(Nc1ccc(S(=O)(=O)N2CCOCC2)cc1)c1ccc([N+](=O)[O-])cc1Cl | 4.9 | 9.2 | i | -7.44* | i | i | 30.7%* | i
Cn1c(=O)c2c(nc(SCC(=O)N3CCCCCC3)n2C)n(C)c1=O | -5.8 | 0.5 | i | -5.74* | i | i | i | i
